# Screening data as filed in PubChem BioAssay.
# Luc counter = Counterscreen for Luciferase (Kinase-Glo TM) Inhibition; Luciferin 4-monooxygenase (Photuris pensylvanica), Q27757; Kinase-Glo luciferase, ATP luminescence, 8 min; Potency, µM (titrated, usually from 38.3 µM), for the others: top-dose activity change, negative = inhibition, hits mostly inhibitors; actives 0.28% (n = 200,000); note: % is set by controls: 0 for no effect and ±100 for the full control effect; nearly all actives have a fitted effect of over 60% in size
#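 Kinase-Glo luciferase light output from ATP and luciferin was measured with 10 uM ATP, within the enzyme's linear range. Buffer: 50 mM imidazole pH 7.2, 50 mM KCl, 7 mM MgCl2, 0.01% Tween 20, 0.05% BSA; luminescence read after 8 min at ambient temperature.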
# ELG1 genotox = qHTS screen for small molecules that induce genotoxicity in human embryonic kidney (HEK293T) cells expressing luciferase-tagged ELG1 | HEK293T ELG1-luciferase reporter, luminescence, 16 h | Potency, µM (series often up to 46 µM), for inactives: at the top dose activity change, positive = activation, usual class: activators | actives 1.3% (n = 330,000); note: % of control where 0% means no effect; nearly all actives have a fitted effect of over 60% in size
#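 ELG1-luciferase HEK293T cells, 2,000/well; compound pinned in; 16 hr, 37 °C, 5% CO2; ONE-Glo, 30 min RT; luminescence on CCD imager.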
# FLuc modulator = qHTS profiling assay for firefly luciferase inhibitor/activator using purifed enzyme and Km concentrations of substrates (counterscreen for miR-21 project) | purified FLuc, Km substrates, luminescence inhibition | Potency, µM (top dose mostly 57.5 µM), for the others: at the highest dose activity change, negative = inhibition, actives largely listed as inhibitors | actives 6.9% (n = 360,000) | AID 588342, 2011;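 note: plate controls were vehicle for no effect and reference inhibitor for full effect; nearly all actives have a fitted effect of over 55% in size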
# Target sequence (P08659 whole entry, looked up): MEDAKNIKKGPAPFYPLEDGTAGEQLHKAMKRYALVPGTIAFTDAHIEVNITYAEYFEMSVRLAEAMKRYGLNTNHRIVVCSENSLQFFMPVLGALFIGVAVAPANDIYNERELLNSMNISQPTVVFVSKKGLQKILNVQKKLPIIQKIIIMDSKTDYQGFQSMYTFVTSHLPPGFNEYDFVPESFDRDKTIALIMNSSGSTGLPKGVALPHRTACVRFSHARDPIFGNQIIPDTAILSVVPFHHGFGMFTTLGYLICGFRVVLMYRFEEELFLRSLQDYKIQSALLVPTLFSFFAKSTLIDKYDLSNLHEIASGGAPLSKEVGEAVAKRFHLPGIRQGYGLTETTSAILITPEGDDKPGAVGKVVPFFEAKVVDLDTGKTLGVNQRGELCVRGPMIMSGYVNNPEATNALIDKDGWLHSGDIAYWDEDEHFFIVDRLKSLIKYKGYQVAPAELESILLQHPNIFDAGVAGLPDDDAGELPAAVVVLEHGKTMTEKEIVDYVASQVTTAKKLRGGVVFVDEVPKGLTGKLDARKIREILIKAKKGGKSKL
#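 Purified P. pyralis luciferase, 10 nM final, with Km-level 10 uM D-luciferin and 10 uM ATP in 50 mM Tris acetate pH 7.5, 10 mM Mg acetate, 0.01% Tween-20, 0.05% BSA; 6-point qHTS titration about 60 µM downward; luminescence read.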
# SMN2 splice enh = qHTS Assay for Enhancers of SMN2 Splice Variant Expression | AID 1458, 2008 | Potency, µM (highest dose often 46.1 µM), for inactives: top-dose activity change, positive = activation, most hits filed as activators | HEK293 SMN2-luciferase splicing reporter, luminescence, 30-36 h | actives 2.8% (n = 210,000); note: % of control where 0% means no effect; nearly all actives have a fitted effect of over 55% in size
#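 HEK293 cells carry an SMN2 minigene-luciferase reporter in which exon 7 inclusion puts luciferase in frame. Cells were seeded at 2000 cells/well, attached for 10-12 hours, then exposed to compounds for 30-36 hours at 37C before ONE-Glo luminescence.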
# Rab9 prom act = qHTS Assay for Rab9 Promoter Activators; Huh7 Rab9 promoter-luciferase reporter, luminescence, 24 h; Potency, µM (highest dose often 9.22 µM), for the others: at the top dose activation, negative = inhibition, usual class: activators; actives 2.8% (n = 320,000); AID 485297, 2010; note: % of control where 0% means no effect; nearly all actives have a fitted effect of over 60% in size
#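 Rab9 promoter-driven luciferase in stably transfected Huh7 cells; 1500 cells/well rested 2 h, exposed to compound in DMSO for 24 h at 37 °C, 5% CO2. Luminescence read 10 min after adding luciferase reagent at ambient temperature.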
# NPC1 prom act = qHTS Assay for NPC1 Promoter Activators; Huh7 NPC1 promoter luciferase reporter, 24 h; Potency, µM (top dose mostly 9.22 µM), without a hit: at the highest dose activation, actives largely listed as activators; actives 2.4% (n = 320,000); note: % of control where 0% means no effect; nearly all actives have a fitted effect of over 60% in size
#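 Stably transfected Huh7 (NPC1 promoter→luciferase), 1500 cells/well in Opti-MEM + 10% FBS, 2 h settle, then compound 24 h at 37 °C. Luminescence after 10 min with Amplite reagent.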
# * marks the source's active call; other numbers are inactive results; u = inconclusive; x = not tested or not shown; [ ] = another dose, or the depositor's remark. Sampled rows, rich in hits. Any-hit rate of the full collection: about 7.3%. Calls come from the whole dose curve; as a rule, active = well fitted curve in the direction sought with a large enough effect; inconclusive = small, poorly fitted or top-dose-only effect, or another doubt; inactive = no such curve, though single readings can be large; an effect the other way counts as inactive or inconclusive. Potency is the fitted concentration of half-maximal effect.
SMILES,Luc counter,ELG1 genotox,FLuc modulator,SMN2 splice enh,Rab9 prom act,NPC1 prom act
Cc1cc(=O)n2nc(N(C)CC(=O)NCc3ccccc3C)sc2n1,x,x,-1%,5%,x,x
CN(c1ccccc1)S(=O)(=O)c1cccc(NC(=O)COc2cccc([N+](=O)[O-])c2)c1,x,-4%,x,x,1%,-3%
COC(=O)c1sccc1NC(=O)/C=C/c1c(Cl)cccc1Cl,-8%,u,12µM*,14µM*,u,21%
Cc1cccc(NC(=O)C2C3C=CC(C4CC34)C2C(=O)O)c1 (stereo unspecified),-2%,6%,17µM*,-29%,0%,-1%
Cc1ccc(CNC(=O)c2c(-c3ccccc3Cl)noc2C)o1,x,x,4%,x,x,x
COc1ccc(C(=O)Nc2ccc3c(c2)OCCO3)cc1Br,x,u,1.5µM*,x,1.3µM*,1µM*
CC(=O)c1cccc(NC(=O)CSc2n[nH]c(-c3ccncc3)n2)c1,x,2%,u,x,-12%,1%
N#C/C(=C(/O)CCl)c1nc(-c2ccccc2)cs1,x,14%,u,x,17%,2%
O=C(c1cc(-c2cccc(Cl)c2)nc2ccccc12)N1CCCC1,x,-6%,17µM*,x,4%,-4%
Nc1ncnc2c1nc(Br)n2C1O[C@H]2COP(=O)(O)O[C@@H]2C1O (stereo partly specified),-1%,x,x,-24%,x,x
Cc1ccc(-c2cc(C(=O)Nc3ccccn3)c3ccccc3n2)o1,-1%,-12%,11µM*,3%,3%,-1%
Cc1cccc(C)c1NC(=O)CCCn1c(=O)c2cccn2c2ccccc21,x,x,5.4µM*,x,x,x
Cc1ccc(NC(=O)C(=O)NCc2ccc(/C=N/NC(=O)c3c(C)nc4ccccn34)o2)cc1,-2%,2%,1.7µM*,u,-2%,-2%
O=C(CSc1nc2ccccc2s1)N1CCN(C(=O)c2ccco2)CC1,-2%,2%,-4%,-7%,12%,16%
COc1ccc(NC(=O)Cn2c(=O)oc3cc(S(=O)(=O)N4CCC(C)CC4)ccc32)c(OC)c1,x,x,u,-15%,x,x
Cn1cc(Cl)c(C(=O)Nc2nc3ccc(Cl)cc3s2)n1,-18%,u,3.4µM*,22µM*,1.4µM*,2.8µM*
C/C(=N\NC(=O)c1n[nH]c2c1CCC2)c1cccs1,x,u,0.6µM*,x,u,u
Cc1ccccc1C(=O)Nc1ccc(O)cc1C(=O)O,-1%,-1%,u,4%,-2%,0%
Cc1ccc(-c2noc(-c3ccccc3NC(=O)C3CC(=O)N(c4ccc(C)cc4)C3)n2)cc1 (stereo unspecified),x,x,-7%,x,x,x
Cc1ccnc(NC(=O)c2cccc(S(=O)(=O)N3CCOCC3)c2)c1,x,u,17µM*,x,13%,0%
O/N=C\c1ccc(-c2ccccc2)o1,1%,15%,13µM*,13µM*,24%,22%
Oc1ccc(CNCc2ccc3c(c2)OCO3)c2cccnc12,x,x,-1%,x,-1%,2%
N#CC(=C(/N)Sc1ccccc1N)/C(C#N)=C(/N)Sc1ccccc1N,1%,x,x,x,x,x
COC(=O)N1C2=C(c3ccccc3[C@@H]1CC(=O)Nc1ccc(Br)cc1)[C@@H]1C(=O)N(c3ccccc3)C(=O)[C@@H]1[C@H](C)C2,-4%[7.66 µM],x,x,-4%[9.22 µM],x,x
CCN(CC)c1ccc(C(=O)NC(=S)N2CCN(Cc3ccc4c(c3)OCO4)CC2)cc1,-4%,-3%,21µM*,12%,1%,0%
SMILES,Luc counter,ELG1 genotox,FLuc modulator,SMN2 splice enh,Rab9 prom act,NPC1 prom act
CSc1ccc(CNC(=O)c2ccc3c(c2)N(C)C(=O)C2CCCCN32)cc1 (stereo unspecified),x,x,2%,x,x,x
NNc1nc2c(-c3ccc(Cl)cc3)nnn2c2ccccc12,-10%,13%,u,13µM*,2.5µM*,4µM*
COc1cc(C=O)ccc1O,2%,x,x,2%,x,x
O=C(NC1CCCC1)c1ccccc1-c1nc2ccccc2[nH]1,-6%,-1%,0%,11µM*,1%,-1%
COc1cccc(C(=O)Nc2cccc(C(=O)NCC(C)C)c2)c1,1%,0%,u,24%,-3%,0%
Cc1csc(-c2coc3cc(O)cc(C)c3c2=O)n1,-27%,21µM*,9.5µM*,u,u,u
C=CCn1c(C)cc(C2=NNC(=NC(C)(C)C)SC2)c1C,u,0.58µM*,0.34µM*,-90%,u,u
O=C(Nc1ccc(Br)cn1)c1cccc(S(=O)(=O)N2CCCC2)c1,x,-3%,x,x,x,x
O=C(Nc1cccc(-c2csc(Nc3ccc(Cl)cc3)n2)c1)c1ccccc1,x,-14%,12µM*,x,3%,-3%
CC(=O)Nc1ccc(C2CC(c3ccc(Cl)cc3)=NN2c2ccccc2)cc1 (stereo unspecified),x,8%,17µM*,x,17%,11%
O=C(/C=C/c1ccco1)NCC(=O)N/N=C/c1ccccc1[N+](=O)[O-],2%,18%,1%,-10%,1%,-1%
Cc1c(C(=O)NCc2ccco2)sc2nc(-c3ccccc3)cn12,1%,u,17µM*,11%,u,u
O=C(Cn1c(=O)nc(-c2ccccc2)c2cc(Cl)ccc21)NCCc1ccccc1,x,x,3%,x,x,x
CC(=O)NC1=NC(=O)/C(=C/c2cn(C(C)=O)nc2-c2ccccc2)S1,-3%,-16%,-17%,7%,0%,7%
NS(=O)(=O)c1ccc(NC(=O)CN2C(=O)COc3ccc(Cl)cc32)cc1,x,x,-1%,-20%,x,x
Cc1ccc(C)c(-c2cc(C(=O)Nc3cccnc3)c3ccccc3n2)c1,x,-15%,1%,x,11%,-1%
O=C(NCc1ccccc1Cl)C(=O)NCC(c1cccs1)S(=O)(=O)c1cccs1 (stereo unspecified),x,x,1%,x,x,x
Cc1cccn2c(=O)c3cc(C(=O)NC(C)C)n(C)c3nc12,x,x,-3%,x,x,x
Nc1cccc(-c2nc3ccccc3[nH]2)c1,-14%,u,13µM*,13µM*,4µM*,2.8µM*
CCc1ccc(NC(=O)Nc2cccc(OC)c2)cc1,-2%,u,2.7µM*,14µM*,3.2µM*,2.8µM*
COc1ccc(C(=O)OCC#CCSc2nnc(-c3cccc4ccccc34)o2)cc1,x,0%,8%,x,0%,16%
COC(=O)c1cc(-c2ccccc2)nc2nc(SC)[nH]c(=O)c12,x,-2%,u,x,-4%,0%
COc1ccc2nc(-c3ccc(N)cc3)[nH]c2c1,10µM*,u,3.8µM*,u,24%,u
CC1CCc2c(sc(NC(=O)CSc3nc(N)cc(=O)[nH]3)c2C(N)=O)C1 (stereo unspecified),x,-1%,17µM*,x,-4%,-7%
CCCCOC(=O)c1ccc(NC(=O)c2cc(Cl)c(Cl)cc2C(=O)O)cc1,4%,4%,21µM*,x,-7%,0%
